The results in this text go back to ChEMBL document CHEMBL3988442, “University of Dundee, Small-Polar-MMV Screening Library” (2021).

For some of these results: Measured potencies and affinities stand elsewhere.

Common to all, as to set-up: scale not given: direction of the effect not stated beside the values
The target in test [1] is Protein translocase subunit SecA (Escherichia coli (strain K12)) (UniProt P10408). The test can be described thus: Assay to Identify E. coli SecA ATPase Inhibitors. Format: functional. The settings on record: 30 µM.
Sequence of Protein translocase subunit SecA (Escherichia coli (strain K12)) (P10408 whole entry): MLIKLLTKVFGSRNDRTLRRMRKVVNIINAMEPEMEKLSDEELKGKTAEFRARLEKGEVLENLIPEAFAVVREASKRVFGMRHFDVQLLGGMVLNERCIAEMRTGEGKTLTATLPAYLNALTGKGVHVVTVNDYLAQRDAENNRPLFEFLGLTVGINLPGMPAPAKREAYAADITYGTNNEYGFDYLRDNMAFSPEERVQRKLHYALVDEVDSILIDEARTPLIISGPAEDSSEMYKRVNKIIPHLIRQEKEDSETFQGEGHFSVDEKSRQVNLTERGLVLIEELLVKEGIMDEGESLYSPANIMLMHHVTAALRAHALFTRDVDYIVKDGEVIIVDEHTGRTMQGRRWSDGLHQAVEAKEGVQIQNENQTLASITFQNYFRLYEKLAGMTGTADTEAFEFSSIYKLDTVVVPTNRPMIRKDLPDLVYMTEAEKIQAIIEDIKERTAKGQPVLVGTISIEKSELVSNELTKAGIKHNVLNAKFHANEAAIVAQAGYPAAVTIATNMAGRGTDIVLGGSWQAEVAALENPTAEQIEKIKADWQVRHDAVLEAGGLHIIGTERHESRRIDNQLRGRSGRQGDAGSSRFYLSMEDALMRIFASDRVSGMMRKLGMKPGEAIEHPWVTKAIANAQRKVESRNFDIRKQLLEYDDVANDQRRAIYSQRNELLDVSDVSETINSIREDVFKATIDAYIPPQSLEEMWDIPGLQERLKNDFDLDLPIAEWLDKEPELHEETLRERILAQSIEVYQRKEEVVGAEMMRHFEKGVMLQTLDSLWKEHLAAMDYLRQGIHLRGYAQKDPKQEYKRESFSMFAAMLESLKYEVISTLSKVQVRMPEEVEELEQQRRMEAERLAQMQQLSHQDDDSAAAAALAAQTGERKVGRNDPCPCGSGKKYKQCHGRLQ
Test [2] has as its target T1, Ubiquitin-activating enzyme e1, putative (Leishmania donovani (strain BPK282A1)) (UniProt E9BSI1).
T1 sequence (whole entry): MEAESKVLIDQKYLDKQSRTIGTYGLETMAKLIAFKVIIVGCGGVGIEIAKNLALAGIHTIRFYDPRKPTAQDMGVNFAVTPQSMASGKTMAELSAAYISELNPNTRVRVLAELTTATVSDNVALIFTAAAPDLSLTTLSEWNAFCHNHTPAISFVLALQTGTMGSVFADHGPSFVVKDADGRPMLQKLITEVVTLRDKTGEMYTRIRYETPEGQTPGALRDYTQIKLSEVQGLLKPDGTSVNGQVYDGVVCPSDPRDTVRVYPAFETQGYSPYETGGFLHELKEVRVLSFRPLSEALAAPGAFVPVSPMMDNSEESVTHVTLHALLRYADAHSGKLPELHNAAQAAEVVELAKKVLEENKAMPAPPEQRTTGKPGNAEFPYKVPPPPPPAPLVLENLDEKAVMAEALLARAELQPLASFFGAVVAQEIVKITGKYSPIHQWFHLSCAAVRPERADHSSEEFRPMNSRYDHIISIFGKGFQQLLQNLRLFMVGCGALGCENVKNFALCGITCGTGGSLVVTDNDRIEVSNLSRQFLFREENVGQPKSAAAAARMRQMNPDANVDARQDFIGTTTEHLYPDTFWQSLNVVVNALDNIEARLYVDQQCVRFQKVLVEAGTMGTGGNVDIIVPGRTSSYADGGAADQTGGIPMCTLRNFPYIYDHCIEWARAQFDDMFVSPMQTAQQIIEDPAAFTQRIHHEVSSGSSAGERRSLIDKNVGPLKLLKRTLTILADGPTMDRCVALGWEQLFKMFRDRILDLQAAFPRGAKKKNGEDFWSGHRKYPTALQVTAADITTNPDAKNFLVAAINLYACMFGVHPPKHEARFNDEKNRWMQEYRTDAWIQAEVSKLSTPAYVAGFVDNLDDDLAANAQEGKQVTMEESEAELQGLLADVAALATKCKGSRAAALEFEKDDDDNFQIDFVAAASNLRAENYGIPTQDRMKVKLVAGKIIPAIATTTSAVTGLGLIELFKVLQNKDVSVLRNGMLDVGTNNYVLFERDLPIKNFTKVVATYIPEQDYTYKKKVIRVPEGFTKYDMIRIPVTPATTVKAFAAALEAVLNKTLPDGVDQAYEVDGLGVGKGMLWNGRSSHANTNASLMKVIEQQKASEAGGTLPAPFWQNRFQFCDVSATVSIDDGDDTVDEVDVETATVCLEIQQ
The test can be described thus: Leishmania donovani Ubiquitin Activating Enzyme (LdE1). It counts as functional. The settings on record: 30 µM.

Test [3] deals with Sialic acid-binding Ig-like lectin 9 (Homo sapiens) (UniProt Q9Y336). Description: Hs-Siglec9 ALPHAscreen SOP 20170721. The following applies: 10 µM.
Sequence of Sialic acid-binding Ig-like lectin 9 (Homo sapiens) (Q9Y336 whole entry): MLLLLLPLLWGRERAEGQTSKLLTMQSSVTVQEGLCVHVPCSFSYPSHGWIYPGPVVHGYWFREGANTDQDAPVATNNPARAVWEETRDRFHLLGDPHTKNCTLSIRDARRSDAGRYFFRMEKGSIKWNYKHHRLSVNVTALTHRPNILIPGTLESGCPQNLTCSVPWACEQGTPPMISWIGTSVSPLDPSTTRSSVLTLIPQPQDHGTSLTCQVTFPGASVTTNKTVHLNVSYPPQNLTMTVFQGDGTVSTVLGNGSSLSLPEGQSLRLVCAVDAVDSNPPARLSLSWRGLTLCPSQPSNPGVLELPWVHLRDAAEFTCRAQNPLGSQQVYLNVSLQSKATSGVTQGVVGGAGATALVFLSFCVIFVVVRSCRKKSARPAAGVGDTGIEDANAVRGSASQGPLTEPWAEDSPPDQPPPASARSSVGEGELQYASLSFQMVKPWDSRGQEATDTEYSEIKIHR
Another test relates to Trypanosoma cruzi. The test can be described thus: Trypanosoma cruzi phosphomannomutase and mannose-1-phosphate guanylyltransferase assay. It counts as functional. The following applies: 10 µM.
Test [4] deals with T2, Arginase-2, mitochondrial (Homo sapiens) (UniProt P78540).
T2 sequence (whole entry): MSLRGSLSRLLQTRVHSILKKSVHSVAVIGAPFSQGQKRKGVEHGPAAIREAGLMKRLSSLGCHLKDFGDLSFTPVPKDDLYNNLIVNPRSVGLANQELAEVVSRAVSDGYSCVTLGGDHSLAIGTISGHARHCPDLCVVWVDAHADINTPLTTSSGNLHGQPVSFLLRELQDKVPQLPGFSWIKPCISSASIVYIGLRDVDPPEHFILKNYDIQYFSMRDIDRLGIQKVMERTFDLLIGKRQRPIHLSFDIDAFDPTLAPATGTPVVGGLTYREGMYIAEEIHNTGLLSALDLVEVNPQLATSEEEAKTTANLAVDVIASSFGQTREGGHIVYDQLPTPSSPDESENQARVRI
The test can be described thus: in vitro enzyme assay to detect the production of urea directly proportional to the activity of Arginase II. Further: in the data most compounds retested in dose-response had high values. Format: functional. The settings on record: 33.3 µM.

The target in test [5] is T3, Proteasome subunit beta (Trypanosoma cruzi) (UniProt O96673).
T3 sequence (whole entry): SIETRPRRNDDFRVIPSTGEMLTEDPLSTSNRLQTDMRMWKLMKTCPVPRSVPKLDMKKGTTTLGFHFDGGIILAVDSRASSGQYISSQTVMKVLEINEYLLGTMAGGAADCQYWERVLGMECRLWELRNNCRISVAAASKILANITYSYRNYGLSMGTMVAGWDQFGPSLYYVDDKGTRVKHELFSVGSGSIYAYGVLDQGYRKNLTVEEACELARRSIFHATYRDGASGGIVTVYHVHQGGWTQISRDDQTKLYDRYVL
Description: Trypanosoma cruzi proteasome chymotrypsin-like activity (TcProtChymo) assay. Further: in the data most compounds retested in dose-response had high values. Format: functional. The following applies: 9.37 µM.

The species named for a further test is Homo sapiens. The test can be described thus: To identify inhibition of the IFN signalling (Jak-Stat) pathway via expression of an eGFP reporter gene under the control of an IFN-stimulated response element (ISRE) containing MxA promoter. It counts as functional. The settings on record: 30 µM.
Test [6] concerns the target T4, Tyrosyl-tRNA synthetase, putative (Trypanosoma cruzi (strain CL Brener)) (UniProt Q4DSP6).
T4 sequence (whole entry): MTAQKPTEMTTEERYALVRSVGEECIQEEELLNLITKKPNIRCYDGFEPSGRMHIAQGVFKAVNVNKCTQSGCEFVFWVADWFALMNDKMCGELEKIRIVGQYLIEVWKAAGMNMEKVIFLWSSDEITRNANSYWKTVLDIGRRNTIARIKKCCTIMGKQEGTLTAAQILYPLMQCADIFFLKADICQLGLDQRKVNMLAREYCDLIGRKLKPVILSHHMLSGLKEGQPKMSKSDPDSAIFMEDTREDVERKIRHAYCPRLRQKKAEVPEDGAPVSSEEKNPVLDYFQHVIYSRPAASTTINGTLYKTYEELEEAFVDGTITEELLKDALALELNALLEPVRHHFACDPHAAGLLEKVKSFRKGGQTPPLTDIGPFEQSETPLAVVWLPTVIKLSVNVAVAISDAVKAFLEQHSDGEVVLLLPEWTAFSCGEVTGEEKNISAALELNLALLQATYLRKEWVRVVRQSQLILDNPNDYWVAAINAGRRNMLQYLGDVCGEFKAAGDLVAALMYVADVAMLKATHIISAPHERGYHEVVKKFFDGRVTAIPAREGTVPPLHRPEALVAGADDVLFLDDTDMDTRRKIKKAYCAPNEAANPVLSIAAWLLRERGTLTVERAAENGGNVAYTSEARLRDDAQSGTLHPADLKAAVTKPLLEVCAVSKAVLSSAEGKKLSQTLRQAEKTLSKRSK
Description: Trypanosoma cruzi tyrosyl tRNA synthetase (TcYRS) _High Tyrosine SOP. Further: in the data most compounds retested in dose-response had high values. Format: functional. The following applies: 30 µM.

Test [7] addresses T4, Tyrosyl-tRNA synthetase, putative (Trypanosoma cruzi (strain CL Brener)). The test can be described thus: Trypanosoma cruzi tyrosyl tRNA synthetase (TcYRS) SOP. It counts as functional. The settings on record: 30 µM.
In test [8] the target is Chromo domain-containing protein 1 (Saccharomyces cerevisiae (strain ATCC 204508 / S288c) (Baker's yeast)) (UniProt P32657). Description: ScCHD-1 Enzyme Inhibition Assay. Further: in the data most compounds retested in dose-response had high values. The following applies: 30 µM. It counts as functional.
Sequence of Chromo domain-containing protein 1 (Saccharomyces cerevisiae (strain ATCC 204508 / S288c) (Baker's yeast)) (P32657 whole entry, the tested form may be a part): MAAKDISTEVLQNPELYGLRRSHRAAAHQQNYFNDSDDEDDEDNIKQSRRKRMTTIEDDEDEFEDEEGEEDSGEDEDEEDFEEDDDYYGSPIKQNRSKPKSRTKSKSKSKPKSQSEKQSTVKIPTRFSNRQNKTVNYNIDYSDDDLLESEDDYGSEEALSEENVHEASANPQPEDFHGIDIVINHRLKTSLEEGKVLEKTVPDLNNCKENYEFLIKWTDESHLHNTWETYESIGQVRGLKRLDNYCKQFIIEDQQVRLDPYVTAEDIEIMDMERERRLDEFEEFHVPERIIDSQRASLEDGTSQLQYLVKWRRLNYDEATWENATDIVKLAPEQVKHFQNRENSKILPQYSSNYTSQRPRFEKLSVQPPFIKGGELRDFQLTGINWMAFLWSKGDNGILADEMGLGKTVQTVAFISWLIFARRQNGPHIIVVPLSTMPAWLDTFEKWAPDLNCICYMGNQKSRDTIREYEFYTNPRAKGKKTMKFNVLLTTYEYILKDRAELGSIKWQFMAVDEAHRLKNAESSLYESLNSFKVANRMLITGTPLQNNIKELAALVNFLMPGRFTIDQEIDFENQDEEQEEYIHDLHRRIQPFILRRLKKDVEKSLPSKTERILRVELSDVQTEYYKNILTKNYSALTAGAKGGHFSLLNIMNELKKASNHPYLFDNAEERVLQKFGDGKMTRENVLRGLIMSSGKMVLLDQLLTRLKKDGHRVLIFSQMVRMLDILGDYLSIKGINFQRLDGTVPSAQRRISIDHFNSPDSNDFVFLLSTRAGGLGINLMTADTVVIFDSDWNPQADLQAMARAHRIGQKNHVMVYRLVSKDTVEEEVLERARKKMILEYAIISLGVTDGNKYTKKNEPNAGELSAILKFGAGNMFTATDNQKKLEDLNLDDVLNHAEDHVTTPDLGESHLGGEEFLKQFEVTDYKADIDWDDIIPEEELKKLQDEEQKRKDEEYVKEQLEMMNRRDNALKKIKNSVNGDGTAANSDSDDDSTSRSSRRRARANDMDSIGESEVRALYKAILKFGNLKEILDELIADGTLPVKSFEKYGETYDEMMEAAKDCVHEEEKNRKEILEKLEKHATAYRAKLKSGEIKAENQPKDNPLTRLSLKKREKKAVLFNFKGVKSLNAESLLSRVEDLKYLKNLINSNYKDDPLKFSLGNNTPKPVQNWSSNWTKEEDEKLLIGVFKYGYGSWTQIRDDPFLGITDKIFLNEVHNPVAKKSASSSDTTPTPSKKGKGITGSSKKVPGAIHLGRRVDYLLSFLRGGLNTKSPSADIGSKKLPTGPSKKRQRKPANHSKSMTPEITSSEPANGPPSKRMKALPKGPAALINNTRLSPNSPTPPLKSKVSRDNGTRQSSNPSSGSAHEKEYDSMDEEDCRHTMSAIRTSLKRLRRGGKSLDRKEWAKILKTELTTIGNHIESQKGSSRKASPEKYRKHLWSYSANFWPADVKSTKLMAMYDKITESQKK

For the compound `O=C(c1ccc2c(c1)OCO2)N1CCN(c2cnccn2)CC1`, the Percent Effect in test [1] is -4.95%; in [2], 12.8%; in test [3], -0.564%; with Trypanosoma cruzi it was -1.6%; in test [4] it was 4.51%; in test [5] it was 10.2%. Besides, the Percent Effect is 16% in the test filed under Homo sapiens, 5.26% in test [6], 13.2% in test [7] and -6.8% in [8].
With `COc1ccc(CN2CCC[C@@H]3CN(C(=O)c4ccco4)C[C@@H]32)cc1`, the Percent Effect was -4.96% in test [1]; 11.7% in test [2]; -12.3% in [3]; -3.6% in the test on Trypanosoma cruzi; -4.05% in [4]; 17.6% in test [5]. For the same compound, the Percent Effect came out at 3.21% in the test filed under Homo sapiens, 3.68% in [6], 10.3% in test [7] and 0.299% in [8].
`c1ccc(-c2nc(CN3CCc4c(ncn4C4CC4)C3)cs2)cc1`: the Percent Effect in test [1] is -0.517%; in [2], 5.2%; in [3], -12.1%; in the test on Trypanosoma cruzi it was -0.933%; in [4], -7.99%; in test [5], 16%. Moreover, the Percent Effect in the test filed under Homo sapiens is 28.5%; in test [6] it was 12.8%; in [7], 18.8%; in test [8] it was -8.68%.
In the case of `CCc1ncnc2c1CCN(Cc1ccc(OC)cc1)CC2`, the Percent Effect in [1] is -4.58%; in test [2], -6.49%; in test [3] it was -0.0854%; in the test with Trypanosoma cruzi, 2.82%; in test [4], -2.02%; in test [5], -3.79%. Also, the Percent Effect in the test listed under Homo sapiens is -6.35%; in test [6], 1.58%; in [7] it was -12.8%; in test [8] it was 0.0386%.
`CN(Cc1ccccc1)CC(O)Cn1cnc2c(cnn2C)c1=O` (stereo not given): the Percent Effect was -1.52% in test [1]; 17.9% in test [2]; -4.11% in test [3]; 4.79% with Trypanosoma cruzi; 2.46% in test [4]; 10.5% in [5]. For the same compound, the Percent Effect in the test listed under Homo sapiens is -1.98%; in [6] it was 7.18%; in [7], 22.9%; in test [8], -3.86%.
In the case of `Cc1ccc(-c2nc(CNCC3CN(C)CCO3)cs2)o1` (stereo not given), the Percent Effect in [1] was 0.253%; in [2], 28.6%; in test [3] it was -5.08%; in the test with Trypanosoma cruzi, 6.53%; in [4], -12.9%; in test [5], 25.4%. In addition, the Percent Effect in the test listed under Homo sapiens is 20%; in [6] it was 6.86%; in test [7] it was 21.2%; in [8], -12.3%.
Turning to `CO[C@@H]1CCN(C(=O)c2ccccn2)[C@H]1Cc1ccccc1`, the Percent Effect in [1] was -0.453%; in test [2], 19.5%; in [3], 2.27%; with Trypanosoma cruzi, 1.5%; in test [4], -0.457%; in test [5], 6.95%. Moreover, the Percent Effect in the test listed under Homo sapiens is 8.74%; in test [6] it was 8.7%; in [7], 10%; in test [8] it was -6.55%.
